Laboratory results from PubChem BioAssay (NCI).
This is part of a sample that, as a whole, favours compounds with a hit. Of some 83,000 tested, about 20% had one in any assay.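 A percent growth of 40 corresponds to 60% growth inhibition; 0 means no net growth; -100 means all cells died. Active threshold: below 10.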 Activity calls are given as the source filed them.

What was measured:
Experiment in all cases: NCI-60 one-dose screen, 48 h (100 = growth as untreated, 0 = no growth, -100 = all killed)
Conditions in all cases: 10 µM
DU-145 prostate = tested on: DU-145 prostate
K-562 leukemia = tested on: K-562 leukemia
MALME-3M melanoma = tested on: MALME-3M melanoma
MDA-MB-231 breast = tested on: MDA-MB-231 breast
RXF 393 renal = tested on: RXF 393 renal
SF-268 CNS = tested on: SF-268 CNS
SF-295 CNS = tested on: SF-295 CNS
SF-539 CNS = tested on: SF-539 CNS
UACC-257 melanoma = tested on: UACC-257 melanoma
M14 melanoma = tested on: M14 melanoma
HCT-15 colon = tested on: HCT-15 colon
SNB-75 CNS = tested on: SNB-75 CNS
SNB-19 CNS = tested on: SNB-19 CNS
U251 CNS = tested on: U251 CNS
PC-3 prostate = tested on: PC-3 prostate
SK-MEL-5 melanoma = tested on: SK-MEL-5 melanoma
UACC-62 melanoma = tested on: UACC-62 melanoma
LOX IMVI melanoma = tested on: LOX IMVI melanoma
SK-MEL-28 melanoma = tested on: SK-MEL-28 melanoma
HT29 colon = tested on: HT29 colon

Measured: growth

CCOc1ccc(-n2cc(-c3ccc(N(C)C)cc3)[n+]3c2CCCCC3)cc1
active: K-562 leukemia 9.14% | MALME-3M melanoma 2.39% | SF-295 CNS -14.7% | UACC-257 melanoma -12.6% | U251 CNS 8.21% | PC-3 prostate 4.48% | SK-MEL-5 melanoma -92.4%
inactive: DU-145 prostate 25.7% | MDA-MB-231 breast 19.4% | RXF 393 renal 39.7% | SF-268 CNS 29.1% | SF-539 CNS 26.6% | M14 melanoma 10.4% | HCT-15 colon 75.8% | SNB-75 CNS 18.4% | SNB-19 CNS 20.3% | UACC-62 melanoma 20.4% | LOX IMVI melanoma 12.7% | SK-MEL-28 melanoma 51.2%

COc1ccc(-c2csc(-c3cc(Cl)cc(Cl)c3Cl)n2)cc1
inactive: DU-145 prostate 99.8% | K-562 leukemia 83.9% | MALME-3M melanoma 77.7% | MDA-MB-231 breast 73.6% | SF-268 CNS 97.1% | SF-295 CNS 103% | SF-539 CNS 94.8% | UACC-257 melanoma 46.2% | M14 melanoma 97.7% | HCT-15 colon 89.2% | HT29 colon 101% | SNB-75 CNS 91.6% | SNB-19 CNS 103% | U251 CNS 93.3% | PC-3 prostate 95% | SK-MEL-5 melanoma 29.2% | UACC-62 melanoma 63% | LOX IMVI melanoma 83.1% | SK-MEL-28 melanoma 107%

CN(C)CCCN1c2ccccc2Sc2ccc(C(F)(F)F)cc21
active: K-562 leukemia -46.2% | MALME-3M melanoma -80.6% | MDA-MB-231 breast 4.03% | SF-295 CNS -2.18% | SF-539 CNS 3.74% | UACC-257 melanoma 6.53% | M14 melanoma -84.6% | HT29 colon -8.15% | SNB-75 CNS -2.79% | SK-MEL-5 melanoma -95.4% | UACC-62 melanoma -52.6% | LOX IMVI melanoma -75.3% | SK-MEL-28 melanoma -64.1%
inactive: DU-145 prostate 50.3% | SF-268 CNS 16.8% | HCT-15 colon 17.3% | SNB-19 CNS 35.9% | U251 CNS 19.5% | PC-3 prostate 23.3%

COc1ccc(-c2cc(=O)n(-c3nc4ccccc4[nH]3)[nH]2)cc1OC
active: RXF 393 renal 3.51% | SF-295 CNS -12.8%
inactive: DU-145 prostate 83% | K-562 leukemia 26.5% | MALME-3M melanoma 67.2% | MDA-MB-231 breast 94.5% | SF-268 CNS 72.3% | SF-539 CNS 71.3% | UACC-257 melanoma 89.2% | M14 melanoma 54.5% | HCT-15 colon 32% | SNB-75 CNS 60.2% | SNB-19 CNS 63.2% | U251 CNS 45.9% | PC-3 prostate 62.5% | SK-MEL-5 melanoma 62.7% | UACC-62 melanoma 31% | LOX IMVI melanoma 61.8% | SK-MEL-28 melanoma 84%

Nc1c(CNCc2nnn(Cc3ccccc3)c2N)nnn1Cc1ccccc1
inactive: DU-145 prostate 107% | K-562 leukemia 93.6% | MALME-3M melanoma 79.9% | MDA-MB-231 breast 108% | RXF 393 renal 99.7% | SF-268 CNS 103% | SF-295 CNS 101% | SF-539 CNS 95.6% | UACC-257 melanoma 103% | M14 melanoma 98.5% | HCT-15 colon 93.9% | SNB-75 CNS 99% | SNB-19 CNS 103% | U251 CNS 97.6% | PC-3 prostate 98.9% | SK-MEL-5 melanoma 104% | UACC-62 melanoma 102% | LOX IMVI melanoma 95.3% | SK-MEL-28 melanoma 115%

COC(=O)[C@]12CC[C@@H](C)[C@H](C)[C@@H]1C1=CC[C@@H]3[C@@]4(C)C/C(=N\O)[C@H](O)[C@@]5(C)COC(=C45)C[C@@]3(C)[C@]1(C)CC2
active: DU-145 prostate -94.8% | K-562 leukemia -58.4% | MALME-3M melanoma -71.1% | MDA-MB-231 breast -59.3% | RXF 393 renal -73.4% | SF-268 CNS -78.6% | SF-295 CNS -88.5% | SF-539 CNS -75.2% | UACC-257 melanoma -90.5% | M14 melanoma -82.3% | HCT-15 colon -92.7% | SNB-75 CNS -87.8% | SNB-19 CNS -66.2% | U251 CNS -96.4% | PC-3 prostate -81.5% | SK-MEL-5 melanoma -97.7% | UACC-62 melanoma -57.6% | LOX IMVI melanoma -71.6% | SK-MEL-28 melanoma -60.3%

Cc1ccc(C2C=C(c3ccc(Cl)cc3)N=C3SC=CN32)c(Br)c1 (stereo not given)
inactive: DU-145 prostate 89.1% | K-562 leukemia 44.9% | MALME-3M melanoma 87.3% | MDA-MB-231 breast 90% | RXF 393 renal 71.7% | SF-268 CNS 92% | SF-295 CNS 96.1% | SF-539 CNS 89.7% | UACC-257 melanoma 103% | M14 melanoma 94.4% | HCT-15 colon 75.1% | SNB-75 CNS 75.5% | U251 CNS 60.3% | PC-3 prostate 65.5% | SK-MEL-5 melanoma 84.8% | UACC-62 melanoma 83.3% | LOX IMVI melanoma 55.9% | SK-MEL-28 melanoma 105%

O=C(OCc1ncc(-c2ccc(C(F)(F)F)cc2)c(NC2CCCCCC2)n1)c1c(F)c(F)c(F)c(F)c1F
active: MALME-3M melanoma -14.4%
inactive: DU-145 prostate 77.2% | K-562 leukemia 31.9% | MDA-MB-231 breast 81.4% | RXF 393 renal 64.3% | SF-268 CNS 72.5% | SF-295 CNS 24.5% | SF-539 CNS 96.3% | UACC-257 melanoma 34.9% | M14 melanoma 43.7% | HCT-15 colon 89.3% | SNB-75 CNS 76.1% | SNB-19 CNS 73.8% | U251 CNS 46.8% | PC-3 prostate 28.6% | UACC-62 melanoma 36.6% | LOX IMVI melanoma 57.5% | SK-MEL-28 melanoma 47.4%

CS(=O)(=O)Nc1ccc([N+](=O)[O-])cc1Oc1ccccc1
inactive: DU-145 prostate 100% | K-562 leukemia 78% | MALME-3M melanoma 92.4% | MDA-MB-231 breast 118% | SF-268 CNS 98.4% | SF-295 CNS 84.2% | SF-539 CNS 104% | UACC-257 melanoma 94.7% | M14 melanoma 105% | HCT-15 colon 104% | HT29 colon 99.9% | SNB-75 CNS 110% | SNB-19 CNS 104% | U251 CNS 90.4% | PC-3 prostate 95.4% | SK-MEL-5 melanoma 84.2% | UACC-62 melanoma 89.8% | LOX IMVI melanoma 88.2% | SK-MEL-28 melanoma 118%

FC(F)(F)c1ccc(-c2cnc(Cl)nc2NC2CCCCCC2)cc1
active: MALME-3M melanoma -42.8% | SF-295 CNS -45.6% | UACC-257 melanoma -10.3% | U251 CNS 5.17% | SK-MEL-5 melanoma -8.26%
inactive: DU-145 prostate 59.7% | K-562 leukemia 11.9% | MDA-MB-231 breast 47.4% | RXF 393 renal 31.3% | SF-268 CNS 39.4% | SF-539 CNS 75.1% | M14 melanoma 21.8% | HCT-15 colon 75.7% | SNB-75 CNS 49.9% | SNB-19 CNS 31.2% | UACC-62 melanoma 16.2% | LOX IMVI melanoma 27.9% | SK-MEL-28 melanoma 37.6%

N=C(N)c1ccc(-c2ccc(-c3cccs3)s2)nc1
inactive: DU-145 prostate 64.4% | MALME-3M melanoma 57.1% | RXF 393 renal 30.8% | SF-268 CNS 70.1% | SF-539 CNS 84.5% | UACC-257 melanoma 63.2% | M14 melanoma 75% | HCT-15 colon 12.2% | SNB-75 CNS 41.3% | SNB-19 CNS 87.8% | U251 CNS 28% | PC-3 prostate 43.7% | SK-MEL-5 melanoma 68.6% | UACC-62 melanoma 86.8% | LOX IMVI melanoma 10.5% | SK-MEL-28 melanoma 83.7%
active: K-562 leukemia -14.9% | MDA-MB-231 breast 8.8% | SF-295 CNS 7.11%

CC(=O)OC1Oc2ccccc2-c2oc(=O)c(-c3ccc(F)cc3)cc21 (stereo not given)
active: SK-MEL-5 melanoma -35.4%
inactive: DU-145 prostate 92.4% | K-562 leukemia 87.7% | MALME-3M melanoma 99.5% | MDA-MB-231 breast 73.1% | SF-268 CNS 81.4% | SF-295 CNS 89.1% | SF-539 CNS 86.4% | UACC-257 melanoma 58.6% | M14 melanoma 100% | HCT-15 colon 95.8% | HT29 colon 99% | SNB-75 CNS 71.8% | SNB-19 CNS 100% | U251 CNS 76.2% | PC-3 prostate 110% | UACC-62 melanoma 50% | LOX IMVI melanoma 85.3% | SK-MEL-28 melanoma 96.7%

O=C(COc1ccc(Cl)cc1Cl)Oc1coc(CSc2nc3ccccc3s2)cc1=O
inactive: DU-145 prostate 106% | K-562 leukemia 83% | MALME-3M melanoma 93.4% | MDA-MB-231 breast 86.8% | SF-268 CNS 102% | SF-295 CNS 105% | SF-539 CNS 98.6% | UACC-257 melanoma 27.3% | M14 melanoma 110% | HCT-15 colon 103% | HT29 colon 114% | SNB-75 CNS 112% | SNB-19 CNS 103% | U251 CNS 97.3% | PC-3 prostate 106% | UACC-62 melanoma 70.5% | LOX IMVI melanoma 90.5% | SK-MEL-28 melanoma 131%
active: SK-MEL-5 melanoma -78%

COc1ccc2nc(/C=C/c3ccc(N(C)C)cc3)sc2c1
inactive: DU-145 prostate 111% | K-562 leukemia 73.5% | MALME-3M melanoma 97.4% | MDA-MB-231 breast 95.6% | SF-268 CNS 102% | SF-295 CNS 93.1% | SF-539 CNS 103% | UACC-257 melanoma 119% | M14 melanoma 103% | HCT-15 colon 93.8% | HT29 colon 93.3% | SNB-75 CNS 92.3% | SNB-19 CNS 131% | U251 CNS 90.7% | PC-3 prostate 98.9% | SK-MEL-5 melanoma 90.1% | UACC-62 melanoma 94.7% | LOX IMVI melanoma 91.5% | SK-MEL-28 melanoma 109%

NC(=O)C1CCCN(Cc2c[nH]c3ccccc23)C1 (stereo not given)
inactive: DU-145 prostate 106% | K-562 leukemia 97.3% | MALME-3M melanoma 99.7% | MDA-MB-231 breast 99.8% | RXF 393 renal 95.2% | SF-268 CNS 96% | SF-295 CNS 92.7% | SF-539 CNS 92.9% | UACC-257 melanoma 96.5% | M14 melanoma 99% | HCT-15 colon 102% | SNB-75 CNS 85.9% | SNB-19 CNS 103% | U251 CNS 95.2% | PC-3 prostate 91.2% | SK-MEL-5 melanoma 99.6% | UACC-62 melanoma 104% | LOX IMVI melanoma 90.1% | SK-MEL-28 melanoma 110%

C/C(=N/NC(=O)c1sc(=S)n(C)c1N)c1cc2cc(Cl)ccc2o1
inactive: DU-145 prostate 87.2% | K-562 leukemia 72.8% | MALME-3M melanoma 113% | MDA-MB-231 breast 68.9% | SF-268 CNS 80.2% | SF-295 CNS 109% | SF-539 CNS 99.2% | M14 melanoma 91.7% | HCT-15 colon 92.6% | HT29 colon 92.9% | SNB-75 CNS 144% | SNB-19 CNS 98.8% | U251 CNS 97.5% | PC-3 prostate 101% | SK-MEL-5 melanoma 11.3% | LOX IMVI melanoma 72.9% | SK-MEL-28 melanoma 128%
active: UACC-257 melanoma 5.89%
